Experimental data published in PubChem BioAssay (NCI).
Compounds without any hit were thinned out: in the full panel of roughly 83,000, 20% have a hit.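 Activity criterion: percent growth below 10, measured after cells in 96-well plates were exposed to a single compound concentration for 48 hours.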 Active and inactive are the calls of the source.

What follows are compounds tested on MDA-MB-468 breast (assay: NCI-60 one-dose screen, 48 h (100 = growth as untreated, 0 = no growth, -100 = all killed)). Details: 10 µM unless noted.

Structure (SMILES)	growth
COc1ccc2c(c1)c(-c1nc(-c3c[nH]c4ncccc34)cs1)cn2CCCCN1CCCCC1	-75.6% (active)
O=C(CCl)c1ccc([N+](=O)[O-])o1	-49.5% (active)
C/C(=C\c1ccn(-c2ccc(N)cc2F)n1)[C@@H]1C[C@@H]2O[C@]2(C)CCC[C@H](C)[C@H](O)[C@@H](C)C(=O)C(C)(C)[C@@H](O)CC(=O)O1	8.6% (active)
COC(=O)CCC1=C(C)c2cc3[n-]c(cc4nc(cc5[n-]c(cc1n2)c(CCC(=O)OC)c5C)C=C4C)cc3C.[Cd+2]	81.6% (inactive)
Cn1cc(-c2csc(-c3cn(CCCCN4CCCCC4)c4ccc(F)cc34)n2)c2cccnc21	93.3% (inactive)
